The results in this text go back to the antibiotic and cytotoxicity screens of Wong et al. (2023).

Molecules are shown by their SMILES. The campaign covered roughly 39,000 compounds. About 3,300 (8.5%) were called active. The entries come from a sample that favours actives as a whole.

The subject of the assay is HepG2. The assay can be described thus: cytotoxicity call (relative viability < 0.9). As to conditions: 10 µM.
Take `Cc1ccc(S(=O)(=O)Nc2ccc3c(c2)C(=O)N([C@@H](C)CO)C[C@H](C)[C@H](CN(C)C(=O)NC2CCCCC2)OCCCC[C@@H](C)O3)cc1`: the cytotoxicity call was “inactive”. For `CN1CCC[C@H]1CCO` the value was “inactive”. As for `C[C@H]1CN([C@@H](C)CO)S(=O)(=O)c2ccc(C#CC3CC3)cc2O[C@@H]1CN(C)C(=O)c1cccc(F)c1`, the entry is “inactive”. For `C[C@@H]1CCCCO[C@@H](CN(C)Cc2ccc(F)cc2)[C@H](C)CN([C@@H](C)CO)C(=O)c2cc(NC(=O)Nc3ccccc3)ccc2O1` the value was “inactive”; for `C=CCNC(=O)[C@@H]1[C@H]2C(=O)O[C@H](c3ccccc3)[C@H](c3ccccc3)N2[C@H](c2ccccc2OCCO)[C@@]12C(=O)Nc1ccc(C#CC3=CCCCC3)cc12`, “inactive”; for `Cc1noc(C)c1S(=O)(=O)Nc1cccc2c1O[C@@H](CN(C)C(=O)Nc1ccccc1)[C@@H](C)CN([C@@H](C)CO)C2=O`, “inactive”. For `COc1c(-c2coc3cc4c(cc3c2=O)CC(O)C(C)(C)O4)ccc2c1C=CC(C)(C)O2` (configuration not stated), the cytotoxicity call is “active”. For `CCn1c(=S)ccc2ccccc21` the value was “inactive”. For `C[C@H](CO)N1C[C@H](C)[C@@H](CN(C)C(=O)CN2CCOCC2)Oc2ncc(C3=CCCCC3)cc2C1=O` the value was “inactive”; for `C[C@@H]1CN([C@@H](C)CO)C(=O)c2cc(NC(=O)Cn3cnnn3)ccc2O[C@H]1CN(C)Cc1ccc2c(c1)OCO2`, “inactive”. For `Cc1noc(C)c1NC(=O)Nc1ccc2c(c1)C(=O)N([C@H](C)CO)C[C@H](C)[C@H](CN(C)S(=O)(=O)c1ccccc1)O2` the value was “inactive”; for `C[C@H](CO)N1C[C@H](C)[C@H](CN(C)Cc2ccc(Oc3ccccc3)cc2)Oc2ccc(NC(=O)Nc3ccc(F)cc3)cc2CC1=O`, “active”; for `COCC#Cc1ccc2c(c1)O[C@@H](CN(C)C(=O)C1CCCCC1)[C@@H](C)CN([C@H](C)CO)S2(=O)=O`, “inactive”. Regarding `COc1ccc(NC(=O)Nc2ccc3c(c2)C(=O)N([C@H](C)CO)C[C@@H](C)[C@H](CN(C)S(=O)(=O)c2ccc(C)cc2)OCCCC[C@H](C)O3)cc1`, the cytotoxicity call was “active”. With `CC(C)CC#Cc1ccc2c(c1)O[C@H](CN(C)Cc1cncnc1)[C@@H](C)CN([C@H](C)CO)S2(=O)=O`, the cytotoxicity call is “inactive”. For `CCCNC(=O)N1C[C@H](C)[C@H](OC)CN(C)C(=O)c2ccc(NS(=O)(=O)CC(F)(F)F)cc2OC[C@@H]1C` the value was “inactive”; for `COC(=O)CNC(=O)c1ccc(F)cc1`, “inactive”. As for `CC(=O)Nc1nonc1N1CCCC1=O`, the entry is “inactive”; as for `C[C@H](CO)N1C[C@H](C)[C@H](CN(C)C(=O)Nc2ccc(C(F)(F)F)cc2)OCCCC[C@H](C)Oc2ccc(NC(=O)Nc3ccccc3)cc2C1=O`, “inactive”; as for `C[C@@H]1CCCCO[C@@H](CN(C)S(=O)(=O)c2cccs2)[C@@H](C)CN([C@H](C)CO)C(=O)c2cc(NC(=O)c3ccccc3)ccc2O1`, “inactive”. Consider `C#CC1(O)CCC2C3CCC4=CC(=O)CCC4C3CCC21C` (configuration not stated), for which the cytotoxicity call is “inactive”. With `CO[C@@H]1CN(C)C(=O)c2cc(NC(=O)c3ccc(F)cc3)ccc2OC[C@H](C)N(C(=O)CN(C)C)C[C@@H]1C`, the cytotoxicity call was “inactive”.

For the compound `CNC[C@@H]1Oc2ccc(NC(=O)Cn3cnnn3)cc2CC(=O)N([C@@H](C)CO)C[C@@H]1C`, the cytotoxicity call was “inactive”. Turning to `C[C@H](CO)N1C[C@H](C)[C@H](CN(C)C(=O)Nc2ccc(C(F)(F)F)cc2)OCCCC[C@H](C)Oc2ccc(NC(=O)Nc3ccc(C(F)(F)F)cc3)cc2C1=O`, the cytotoxicity call is “inactive”. As to `c1ccc2c(CSc3nc4ccccc4o3)cccc2c1`, the cytotoxicity call is “inactive”. As for `C[C@H]1CCCCO[C@H](CN(C)Cc2ccc(C(F)(F)F)cc2)[C@@H](C)CN([C@@H](C)CO)C(=O)c2cc(NC(=O)Nc3ccc(C(F)(F)F)cc3)ccc2O1`, the entry is “active”; as for `Cc1ccc(S(=O)(=O)N(C)C[C@@H]2Oc3ccc(NC(=O)Cn4cnnn4)cc3C(=O)N([C@@H](C)CO)C[C@@H]2C)cc1`, “inactive”. Take `COc1ccc(S(=O)(=O)N(C)C[C@H]2Oc3ccc(NC(=O)Cn4cnnn4)cc3C(=O)N([C@@H](C)CO)C[C@H]2C)cc1`: the cytotoxicity call was “inactive”. As for `Cn1cnc([N+](=O)[O-])c1Cl`, the entry is “inactive”.

As for `C=CC(C1=CC(=O)C(OC)=CC1=O)c1ccccc1` (configuration not stated), the cytotoxicity call was “active”. For `Cc1ccccc1S(=O)(=O)N1C[C@@H](O)COC[C@H]2O[C@H](CC(=O)N3CCC(Cc4ccccc4)CC3)CC[C@@H]21` the value was “active”.

With `C=CC[C@@H](CC(=O)N(CCO)Cc1ccccc1)C(=O)N[C@H](COC(=O)[C@@H](CC=C)Cc1ccc(F)cc1)C(C)(C)C`, the cytotoxicity call was “inactive”. As for `C[C@@H]1CCCCO[C@@H](CN(C)C(=O)CCCN(C)C)[C@H](C)CN([C@@H](C)CO)C(=O)c2cc(NS(=O)(=O)c3cn(C)cn3)ccc2O1`, the entry is “inactive”; as for `C=CCOC(=O)[C@@H]1[C@H]2C(=O)O[C@H](c3ccccc3)[C@H](c3ccccc3)N2[C@H](c2ccc(OCCOC(=O)[C@H]3C[C@H]4C(=O)N5CCC[C@H]5C(=O)N4[C@H]3c3cccc(OCCO)c3)cc2)[C@@]12C(=O)Nc1ccc(I)cc12`, “inactive”; as for `CCOC(=O)COc1ccc2c(=O)cc(-c3ccccc3)oc2c1`, “active”. As for `COc1ccc(CCNC(=O)[C@@]2(Cc3ccccc3I)c3ccccc3C(=O)N(C3CCCCC3)[C@H]2c2ccc(CO)cc2)cc1`, the entry is “inactive”; as for `Cc1ccc(S(=O)(=O)N(C)C[C@@H]2Oc3ncc(C#CC4(O)CCCC4)cc3C(=O)N([C@@H](C)CO)C[C@H]2C)cc1`, “inactive”; as for `NC(Cc1cc(I)c(Oc2ccc(O)c(I)c2)c(I)c1)C(=O)[O-].[Na+]` [LIOTHYRONINE (L- isomer) SODIUM ], “active”. `COc1ccc([N+](=O)[O-])cc1CNCCO`: the cytotoxicity call was “inactive”. For `C[C@@H]1CN([C@H](C)CO)C(=O)Cc2cc(NS(=O)(=O)c3ccc(F)cc3)ccc2O[C@H]1CN(C)S(=O)(=O)c1ccc(F)cc1` the value was “inactive”. For `CO[C@@H]1CN(C)C(=O)c2ccc(NC(=O)c3ccccc3)cc2OC[C@@H](C)N(C(=O)CN(C)C)C[C@@H]1C` the value was “inactive”; for `COc1ccc2oc(C(C)=O)cc2c1`, “inactive”. For `C[C@H]1CN([C@@H](C)CO)C(=O)c2cc(NC(=O)Nc3cccc4ccccc34)ccc2O[C@H]1CN(C)Cc1ccccc1` the value was “inactive”. For the compound `C[C@@H]1CN([C@@H](C)CO)C(=O)c2cc(NC(=O)Cc3cn(C)c4ccccc34)ccc2O[C@@H]1CN(C)Cc1ccc(Cl)c(Cl)c1`, the cytotoxicity call was “active”.

For the compound `CO[C@H]1CN(C)C(=O)c2ccc(NC(=O)Nc3cccc(Cl)c3)cc2OC[C@H](C)N(C(=O)Nc2c(C)noc2C)C[C@H]1C`, the cytotoxicity call was “inactive”.

Turning to `O=C(C[C@H]1C[C@@H]2c3cc(NC(=O)C4CCOCC4)ccc3O[C@@H]2[C@@H](CO)O1)NCCN1CCCCC1`, the cytotoxicity call was “inactive”. As for `COC(=O)C(CC#Cc1ccc2c(c1)[C@]1(C(=O)N2)[C@H](c2ccc(OCCO)cc2)N2[C@H](c3ccccc3)[C@H](c3ccccc3)OC(=O)[C@H]2[C@@H]1C(=O)Nc1nc2ccccc2s1)C(=O)OC`, the entry is “inactive”.
